Hits are enriched below; roughly 2.4% of the tested compounds scored in any of these assays.
POLH inh: DNA polymerase eta (human) inhibition; Q9Y253; recombinant Pol eta, fluorescent DNA replication assay; Potency, µM (highest dose often 114 µM), usual class: inhibitors; hit rate 1.2% among 390,000; AID 588591
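Fluorescent replication assay: 50 nM final substrate added after a 15 min room-temperature compound preincubation with 10 nM enzyme. Signal taken at 0 min and again at 10 min.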
WRN inhibitor: inhibitors of human WRN helicase | Q14191 | WRN helicase unwinding, fluorescent forked duplex, kinetic | Potency, µM (titrated, usually from 114 µM), usual class: inhibitors | hit rate 0.46% among 360,000 | AID 651768; further: nearly all actives have a fitted effect of over 55% in size
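Fluorescence dequenching readout, ex 525 nm/em 598 nm, kinetic mode: forked duplex DNA (100 nM final) with adjacent fluorophore and quencher unwound by WRN (20 nM final) with 2 mM ATP. Compound preincubation 15 min, room temperature.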
POLK inh: blocks human DNA polymerase kappa activity; hit rate 0.53% among 400,000; purified Pol kappa, fluorescent DNA synthesis assay, 10 min; Potency, µM (doses to about 107 µM), usual class: inhibitors; Q9UBT6
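Kinetic fluorescence readout at 0 and 10 min followed reaction start with substrate at 50 nM final. Beforehand, enzyme (10 nM Pol kappa) stood 15 min with compound at room temperature; buffer-only wells were negative controls.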
POLB inh: DNA polymerase beta (human) inhibition; P06746; Pol beta primer extension/strand displacement, fluorescence kinetic; Potency, µM (highest dose often 114 µM), actives largely listed as inhibitors; hit rate 1.3% among 340,000; AID 485314
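Pol beta (10 nM) was preincubated with compound for 15 min at room temperature. The reaction was then started with 50 nM substrate and read immediately and after a further 10 min at room temperature.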
POLI inh: DNA polymerase iota (human) inhibition. Q9UNA4. Pol iota fluorescent replication assay, 10 min. Potency, µM (doses to about 115 µM), hits mostly inhibitors. hit rate 1% among 390,000
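Fluorescent replication assay read twice, at 0 min and 10 min after adding 50 nM (final) substrate. Enzyme (10 nM) and compounds were first incubated 15 min at room temperature; enzyme-free buffer wells were negative controls.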
FEN1 inh: human FEN1 inhibition. AID 588795. Recombinant FEN1 flap cleavage, fluorescence, 15 min. Potency, µM (top dose mostly 114 µM), usual class: inhibitors. hit rate 0.35% among 390,000. P39748; further: nearly all actives have a fitted effect of over 65% in size
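Read-out was taken twice, immediately and after 15 min, following addition of 50 nM substrate to 10 nM FEN1 that had sat with test compound for 15 min at room temperature. Curves came from a four-parameter Hill model.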
Numbers stand for hits; [ ] = remark or other dose. The call rests on the fitted dose curve; in most records, active means well fitted curve in the direction sought with a large enough effect; inconclusive means small, poorly fitted or top-dose-only effect, or another doubt; inactive means no such curve, though single readings can be large; an effect the other way counts as inactive or inconclusive.

`CCc1ccc(NC(=O)CS(=O)CC(=O)Nc2ccc(N3CCOCC3)cc2)cc1` (centres undefined) gave POLH inh inconclusive, WRN inhibitor inactive, POLK inh inactive, POLB inh 22µM, POLI inh inconclusive and FEN1 inh inactive.
For COc1ccc2c(c1)Cc1sc(NC(=O)c3ccccc3C)nc1-2 the results were POLK inh inactive, POLB inh inactive, POLI inh 3.5µM and FEN1 inh inconclusive.
Screening CC(=C/c1ccccc1)/C=N/NC(=O)c1ccccn1 returned POLH inh inactive, WRN inhibitor inactive, POLK inh inactive, POLB inh 63µM, POLI inh inactive and FEN1 inh inactive.
`COc1ccc(S(=O)(=O)Nc2cccc3ccccc23)cc1` gave POLK inh inactive, POLI inh inactive and FEN1 inh inactive.
Screening Cc1ccc(C)c(Cn2c3ccccc3c3cnn(CC(=O)NCCc4ccccc4)c(=O)c32)c1 returned POLH inh inactive, POLK inh inactive, POLB inh inactive, POLI inh inactive and FEN1 inh inactive.
For N#Cc1ccccc1S(=O)(=O)N1CCN(C(=O)C2COc3ccccc3O2)CC1 (centres undefined) the results were POLH inh inconclusive, WRN inhibitor inconclusive, POLK inh inactive, POLI inh 79.4µM and FEN1 inh inactive.
COc1cc(/C=N\NC(=O)c2ccc(C)nc2)ccc1OC(=O)c1ccc2c(c1)OCO2 was read as POLH inh inconclusive, WRN inhibitor inactive, POLK inh inactive, POLB inh 20µM, POLI inh inactive and FEN1 inh inactive.
COc1ccc(OC)c(/C=N/NC(=O)c2ccc3nc[nH]c3c2)c1 was read as POLH inh inactive, WRN inhibitor inactive, POLK inh inactive, POLB inh inactive, POLI inh inactive and FEN1 inh inactive.
Cc1ccc(CNC(=O)c2cccc3c2C(=O)c2ccc(N4CCCCC4)cc2S3(=O)=O)cc1 was read as POLH inh inactive, WRN inhibitor 50µM, POLK inh inactive, POLI inh inconclusive and FEN1 inh inactive.
`COCCn1c(N)c(C(=O)OCc2ccccc2)c2nc3ccccc3nc21` gave POLH inh inactive, WRN inhibitor inactive, POLK inh inactive, POLB inh inactive, POLI inh 20µM and FEN1 inh inactive.
Screening Cc1ccc(NCCC(=O)c2ccc(Cl)cc2)cc1C returned POLH inh inactive, WRN inhibitor inactive, POLK inh inactive, POLB inh inactive, POLI inh 100µM and FEN1 inh inactive.
COc1ccc(-n2c(C)cc(/C=C3\C(=N)N4N=C(CC(=O)N5CCOCC5)SC4=NC3=O)c2C)cc1 was read as POLH inh 32µM, WRN inhibitor inactive[11.6 µM], POLK inh inconclusive, POLB inh 0.89µM, POLI inh 50µM and FEN1 inh inactive.
For CCCN1CCC(=O)N(CCN=[N+]=[N-])CC1 the results were POLH inh inactive, WRN inhibitor inactive, POLK inh inactive, POLB inh 32µM, POLI inh inactive and FEN1 inh inactive.
Screening Cc1ccc(S/C=C\C(=O)c2ccccc2)cc1 returned POLH inh inactive, WRN inhibitor inactive, POLK inh inactive, POLB inh inactive, POLI inh 79µM and FEN1 inh inactive.
For Cc1ccc(F)c(S(=O)(=O)NC(=O)C2(C)CCN2C(=O)Cc2ccc(Cl)cc2Cl)c1 (centres undefined) the results were WRN inhibitor inactive.
`O=C(Cc1ccccc1)NN1C(=O)/C(=C/c2ccc(C(=O)O)cc2)SC1=S` gave POLH inh inactive, WRN inhibitor inactive, POLK inh inactive, POLB inh inactive, POLI inh inconclusive and FEN1 inh inactive.
Screening Cc1cc(C(=O)Nc2ccc(N3CCCC3)c(Cl)c2)ccc1[N+](=O)[O-] returned POLH inh inactive, WRN inhibitor inactive, POLK inh inactive, POLB inh inactive, POLI inh inactive and FEN1 inh inactive.
Cc1ccc([N+](=O)[O-])cc1N=C(c1cccc(Br)c1)N1CCOCC1 was read as POLH inh inactive, WRN inhibitor inactive, POLK inh inactive, POLB inh inactive, POLI inh inactive and FEN1 inh inactive.
For CCOC(=O)C1=C(C)NC(=S)NC1c1ccco1 (centres undefined) the results were POLH inh inconclusive, WRN inhibitor inconclusive, POLK inh inconclusive, POLB inh inactive, POLI inh 22µM and FEN1 inh inactive.
Screening CCOC(=O)C(C(C)=O)c1c(Br)c(O)c(O)c2c(C(=O)c3ccc(C)cc3)coc12 (centres undefined) returned POLH inh inactive, WRN inhibitor inactive, POLK inh 50.1µM, POLB inh inactive, POLI inh 25.1µM and FEN1 inh inactive.
`COc1cc(OC)c(OC)cc1/C=C/c1cc[n+](C)c2ccccc12` gave POLK inh 89µM, POLI inh 71µM and FEN1 inh 40µM.
Screening O=C1NC(=S)S/C1=C\c1cc2ccccc2nc1N1CCCCC1 returned POLH inh 40µM, WRN inhibitor inactive[11.6 µM], POLK inh inactive, POLB inh inconclusive, POLI inh inactive and FEN1 inh inactive.
For Oc1ccc(/C=N/N(c2ccccc2)c2ccccc2)c(O)c1O the results were POLB inh 5µM.
COc1cc(/C=N/Nc2nc(Nc3ccc(C)cc3)nc(-n3nc(C)cc3C)n2)cc(OC)c1OC was read as POLH inh inactive, WRN inhibitor inactive, POLK inh inactive, POLB inh inactive, POLI inh inactive and FEN1 inh inactive.
`Cc1cccc(NC(=O)CN2C(=O)N/C(=C/c3ccc(-c4cccc(C(=O)O)c4C)o3)C2=O)c1` gave POLH inh 79.4µM, WRN inhibitor inactive, POLK inh inactive, POLB inh inconclusive, POLI inh inactive and FEN1 inh inactive.
O=C(Nc1cccc(S(=O)(=O)N2CCOCC2)c1)c1c2c(nc3ccccc13)CCC2 was read as POLH inh inconclusive, WRN inhibitor inactive, POLK inh inactive, POLB inh 10µM, POLI inh 45µM and FEN1 inh inactive.
For Cc1nnc(SCc2nnc(-c3cccs3)o2)n1C the results were POLH inh inactive, WRN inhibitor inactive, POLK inh inactive, POLB inh inactive, POLI inh inactive and FEN1 inh inactive.
Screening COc1ccc(C2=Nn3c(nnc3-c3ccncc3)SC2)cc1OC returned POLH inh inactive, WRN inhibitor inactive, POLK inh inactive, POLB inh inactive, POLI inh inactive and FEN1 inh inactive.
